# Experimental data: PubChem BioAssay AID588477 (NMMLSC, 2011)
# Activity calls are given as the source filed them.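 Rule for the calls: active = valid curve fit with half-effect dose at most 10 µM and total binding change across doses of 30 points or more; inactive = the rest.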
# Tested on: Rab7
# Assay: inhibitors of Bodipy-GTP binding across eight GTPases, SAR follow-up, selectivity assay for Cdc42 probe extension project, biochemical, round 1 SAR, Mg buffer, multiplex flow cytometry (AID 588477)
# Settings: GST-GTPase beads; series mostly up to 100 µM
row,Compound,outcome
1,COc1ccc(C2CC(c3ccccc3)=NN2c2ccc(S(N)(=O)=O)cc2)cc1 (configuration not stated),inactive
2,O=C(C#Cc1ccccc1)c1cccc([N+](=O)[O-])c1,inactive
